Rango-impB inh: qHTS Assay for Inhibitors of Rango (Ran-regulated importin-beta cargo) - Importin beta complex formation; hit rate 0.031% among 340,000; AID 540263, 2011; Rango CFP/YFP FRET sensor + importin beta, 45 min; Importin subunit beta-1 (Homo sapiens), Q14974; Potency, µM (highest dose often 92.2 µM); calls by dose curve; note: nearly all actives have a fitted effect of over 15% in size
Target sequence (Q14974 whole entry, looked up): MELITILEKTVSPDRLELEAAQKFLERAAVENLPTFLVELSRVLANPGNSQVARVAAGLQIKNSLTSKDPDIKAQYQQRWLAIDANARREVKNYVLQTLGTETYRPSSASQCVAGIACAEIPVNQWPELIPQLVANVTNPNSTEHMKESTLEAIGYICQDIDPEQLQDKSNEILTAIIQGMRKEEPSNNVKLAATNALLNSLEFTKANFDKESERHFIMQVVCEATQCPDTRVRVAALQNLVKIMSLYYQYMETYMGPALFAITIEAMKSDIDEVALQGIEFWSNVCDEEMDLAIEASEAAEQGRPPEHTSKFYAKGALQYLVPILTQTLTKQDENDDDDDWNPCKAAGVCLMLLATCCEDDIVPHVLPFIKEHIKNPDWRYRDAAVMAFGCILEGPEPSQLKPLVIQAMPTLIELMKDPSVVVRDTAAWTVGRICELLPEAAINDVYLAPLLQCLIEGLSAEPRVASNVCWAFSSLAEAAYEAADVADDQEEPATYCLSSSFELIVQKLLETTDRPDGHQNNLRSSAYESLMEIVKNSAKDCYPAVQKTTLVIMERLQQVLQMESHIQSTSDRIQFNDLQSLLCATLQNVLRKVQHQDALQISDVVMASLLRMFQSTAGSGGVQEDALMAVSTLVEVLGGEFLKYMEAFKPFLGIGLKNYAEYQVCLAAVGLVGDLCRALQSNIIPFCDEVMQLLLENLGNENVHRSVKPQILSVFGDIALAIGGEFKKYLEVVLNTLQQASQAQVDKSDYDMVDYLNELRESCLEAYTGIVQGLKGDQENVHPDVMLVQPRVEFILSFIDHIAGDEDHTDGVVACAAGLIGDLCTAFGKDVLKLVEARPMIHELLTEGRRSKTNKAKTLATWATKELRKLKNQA
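Inhibition scored from the CFP 486 nm/YFP 530 nm FRET ratio 45 min after adding 0.125 microM importin beta to 50 nM Rango biosensor preincubated 5 min with compound (room temperature, PBS with DTT, Tween-20, BSA). No-importin wells as positive control.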
ClpP mod: qHTS Assay for Activators of ClpP; ATP-dependent Clp protease proteolytic subunit (Bacillus subtilis (strain 168)), P80244; purified B. subtilis ClpP, FRET peptide cleavage, 20 min; Potency, µM (series often up to 57.5 µM); hit rate 1.9% among 340,000; AID 651965, 2013; active = well fitted falling curve with a large enough effect; inconclusive = small, poorly fitted or top-dose-only effect; inactive = no such curve, though single readings can be large or run the other way; note: the source files actives as falling curves though it sought activators and does not explain the sign; nearly all actives have a fitted effect of over 65% in size
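FRET quenching reversal measured ClpP activation: 10 microg/mL B. subtilis ClpP at pH 8 with the FRET-FV decapeptide, read at 430 nm after 320 nm excitation. The 20-min minus 0-min signal was scaled between DMSO/no-enzyme wells and ADEP (5.8 microM final).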
TDP1 block: qHTS Assay for Inhibitors of Tyrosyl-DNA Phosphodiesterase (TDP1). Tyrosyl-DNA phosphodiesterase 1 (Homo sapiens), Q9NUW8. recombinant TDP1, AlphaScreen DNA substrate cleavage. Potency, µM (series often up to 130 µM), actives largely listed as inhibitors. hit rate 0.28% among 350,000. AID 485290, 2010; note: nearly all actives have a fitted effect of over 40% in size
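Compounds were preincubated with Tdp1 (1 nM final) for 15 min at room temperature before substrate (15 nM final) started a 5 min reaction; beads (10 ug/ml final) were then added for 10 min before AlphaScreen detection.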
ALOX12 inh: Primary qHTS assay for inhibitors of human arachidonate 12S-lipoxygenase (ALOX12): Round 2. AID 1671190, 2021. Polyunsaturated fatty acid lipoxygenase ALOX12 (Homo sapiens), P18054. hit rate 1.1% among 580,000. Potency, µM (titrated, usually from 108 µM), hits mostly inhibitors. purified 12hLO, xylenol orange hydroperoxide absorbance
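Purified human 12hLO at 150 nM in 25 mM Hepes, 0.01% Triton X-100, pH 7.0, preincubated 15 min at room temperature with compound. Reaction started with 40 uM arachidonic acid, 30 min at room temperature. Hydroperoxide measured by Fe-xylenol orange, 573/405 nm absorbance ratio.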
TSG101-PTAP inh: qHTS Assay for Iinhibitors of HIV-1 Budding by Blocking the Interaction of PTAP/TSG101; Tumor susceptibility gene 101 protein (Homo sapiens), Q99816; Potency, µM (series often up to 115 µM), actives largely listed as inhibitors; Fluorescence polarization, FITC-PTAP peptide / Tsg101 binding; 340,000 tested, under 10 active; active = well fitted inhibition curve with a large enough effect in the main read-out, with a control signal flat, not every such curve was filed as active; inconclusive = small, poorly fitted or top-dose-only effect, or effect the other way, or a change in a side signal; inactive = no such curve, though single readings can be large or run the other way
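Fluorescence polarization binding of Tsg101 binding domain (10 uM final) to FITC-labeled PTAP peptide (50 nM final) in HEPES pH 7.5 buffer with NaCl, Tween 20, EDTA, TCEP. Compounds added before peptide; binding 20 min at RT.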
Rango dissoc inh: qHTS Assay for Inhibitors of RanGTP induced Rango (Ran-regulated importin-beta cargo) - Importin beta complex dissociation. Snurportin-1 (Homo sapiens) + GTP-binding nuclear protein Ran (Homo sapiens) + Importin …. Biochemical FRET Rango-importin beta, RanGTP-induced dissociation. Potency, µM (highest dose often 46.1 µM). hit rate 0.071% among 340,000; calls by dose curve; note: nearly all actives have a fitted effect of over 45% in size
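Recombinant Rango FRET biosensor (EYFP–snurportin 1 IBB–cerulean CFP10) at 0.1 uM premixed with 0.25 uM importin beta in PBS, 1 mM DTT, 0.02% Tween-20, 0.1% BSA. Compound added 5 min; RanGTP-RCC1 (0.6 uM Ran, 2 mM GTP, 0.2 uM RCC1) then triggers release, read at 45 min.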
Hits are given with their value; – = inactive; ? = inconclusive; · = no result given; ! = not confirmed by another sample. Shown are actives, neighbours in structure and some others; about 2.4% of the full set was active somewhere. Unless noted, calls come from the whole dose curve; as a rule, active = well fitted curve in the direction sought with a large enough effect; inconclusive = small, poorly fitted or top-dose-only effect, or another doubt; inactive = no such curve, though single readings can be large; an effect the other way counts as inactive or inconclusive.

SMILES | Rango-impB inh | ClpP mod | TDP1 block | ALOX12 inh | TSG101-PTAP inh | Rango dissoc inh
CC(NC(=O)c1cc2sccc2n1Cc1ccc(F)cc1)c1ccccc1 (stereo unspecified) | · | – | – | – | · | ·
CN(CC(=O)Nc1cccc(F)c1)C(=O)CCc1ncc(-c2ccccc2F)o1 | · | · | · | – | · | ·
C=Cc1cc2c(s1)c1cnn(Cc3ccccc3F)c(=O)c1n2C | · | · | – | · | · | ·
Cc1cc(C)c(OCC(=O)Nc2ccc(N3CCOCC3)cc2)c(Br)c1 | · | · | – | – | · | ·
CCNC(=S)NCc1ccc(OC)c(OC)c1 | – | – | – | – | – | –
COc1ccc(S(=O)(=O)NCc2cccs2)cc1 | – | – | 22.4µM | – | – | –
Cc1ccc2nc(-c3cccc(N)c3)oc2c1 | – | 14µM | – | – | – | –
COCC(=O)N1CCCC(c2nn(-c3ccccc3)c(=O)[nH]2)C1 (stereo unspecified) | · | · | · | – | · | ·
C=CCn1c(SCC(=O)Nc2ccc(-c3nc4ccc(C)cc4s3)cc2)nnc1-c1ccncc1 | – | 3.5µM | – | – | – | –
O=C1CO[C@H]2CCN(Cc3ccc4c(c3)CCO4)CC[C@@H]2N1Cc1ccc(O)cc1 | · | · | · | – | · | ·
Cn1c(=O)c2cc(NC(=S)NC3CCCCC3)ccc2n1C/C=C/c1ccccc1 | · | – | · | 40µM | · | ·
CC1CCN(C(=O)Cn2c(-c3cccs3)cc3cc(Cl)ccc32)CC1 | · | 35µM | – | – | · | ·
CCOc1ccc2c(c1)C(C)=CC(C)(C)N2S(=O)(=O)c1ccc(C)cc1 | – | · | – | – | – | –
O=C(c1cccc(OC2CN(Cc3ccc(F)cc3F)C2)c1)N1CCCC1 | · | · | · | – | · | ·
O=C1Nc2ccc(S(=O)(=O)NCCCO)c3cccc1c23 | ? | – | · | – | – | ?
Cc1cccc(N/N=C/c2ccc(C)s2)c1 | – | – | · | – | – | –
Cc1ccc(-c2csc(Nc3ccc(S(N)(=O)=O)cc3)n2)cc1C | · | · | · | 44.7µM | · | ·
O=C(Cn1c(-c2cccs2)cc2ccccc21)NCCCN1CCN(c2cccc(Cl)c2)CC1 | · | 25.1µM | – | – | · | ·
COc1ccc(/C=C2\C(=O)ON=C2c2ccccc2)cc1OC | – | – | · | 7.1µM | – | –
COc1ccc(NC(=O)CSc2nnc(CC3CCS(=O)(=O)C3)n2C)cc1 (stereo unspecified) | · | · | · | – | · | ·
O=C1C(SC(F)(F)C(F)F)=C(C(F)(F)F)OC2C3C=CC(C3)C12 (stereo unspecified) | – | 16µM | – | ? | – | –
CC(=O)Nc1cc(-c2ccc(C(=O)N3CCOCC3)cc2)cn2c(-c3ccc(C(C)=O)cc3)cnc12 | · | – | · | – | · | ·
O=C(O)c1ccc(C2CCCN(C(=O)c3cccc4cccnc34)C2)cc1 (stereo unspecified) | · | · | · | – | · | ·
CCCc1ccc(OCC(=O)Nc2scc(-c3cccs3)c2C(=O)OC)cc1 | · | – | · | ? | · | ·
Cc1cccc(OCC2(CNC(=O)c3cc(C)on3)C[C@@H](O)[C@@H](O)C2)n1 (stereo partly specified) | · | · | · | – | · | ·
SMILES | Rango-impB inh | ClpP mod | TDP1 block | ALOX12 inh | TSG101-PTAP inh | Rango dissoc inh
Cc1ccc(CNc2nc3c([nH]2)c(=O)n(C)c(=O)n3C)cc1 | – | 20µM | – | – | – | –
COc1ccc(CNC(=O)c2cc(Cl)ccc2O)cc1OC | · | · | · | – | · | ·
Cc1cccc(Oc2c(C(F)(F)F)oc3cc(OC(=O)c4cncc(Br)c4)ccc3c2=O)c1 | · | · | · | 8.9µM | · | ·
CC(C)Cn1cc(NC(=O)Nc2cccc(C(F)(F)F)c2)c2ccccc2c1=O | · | – | – | 7.08µM | · | ·
CS(=O)(=O)N1CCCCC1CCN1CCCCC1 (stereo unspecified) | – | 28.2µM | · | – | – | –
COc1ccc(/C=C/C(=O)Nc2ccncc2)cc1OC | – | · | – | ? | – | –
COCCn1cnc2c1c(=O)n(CC(=O)NC13CC4CC(CC(C4)C1)C3)c(=O)n2Cc1ccccc1 | · | · | · | – | · | ·
CC(=O)Nc1cc(-c2ccccc2N(C)C)cn2c(-c3ccccc3)cnc12 | · | – | · | 45µM | · | ·
CSc1nc(SCC(=O)NC(c2ccccc2)c2ccccc2)c2c3c(sc2n1)CN(C)CC3 | – | 28µM | – | ? | – | –
CC(C)NCC(O)Cn1c2c(c3ccccc31)CCc1c-2cnn1-c1ccccc1 (stereo unspecified) | – | 8.91µM | – | – | – | –
CC1Cc2ccccc2N1Cc1nc2cc(Cl)ccc2c(=O)[nH]1 (stereo unspecified) | ? | 13µM | – | – | – | ?
O=C(Cn1ccn2nc3c(c2c1=O)CCCCC3)Nc1ccc(F)c(F)c1 | · | · | · | – | · | ·
Cc1ccc(NC(=O)Cn2c(-c3cnccn3)nc(C)c(CCO)c2=O)cc1C | · | · | · | – | · | ·
CCOC(=O)c1nn(-c2ccccc2)c(=O)cc1OCC(=O)Nc1cccc(OC)c1 | – | – | – | – | – | –
CCCCCCCNC(=O)CCC(=O)NCCCOCCCC | · | · | · | – | · | ·
Cc1ccc(C)c(NC(=O)N2CCC(Oc3ncccc3C(=O)N(C)C)C2)c1 (stereo unspecified) | · | · | · | – | · | ·
CCOC(=O)Nc1ccc(NS(=O)(=O)c2ccc(C)cc2Cl)cc1 | · | · | · | 32µM | · | ·
Oc1cccc(Nc2nc(-c3ccccc3)nc3ccccc23)c1 | – | – | · | 39.8µM! | – | –
CCOCCCNCc1ccc(-c2ccc(F)cc2)o1 | · | · | · | – | · | ·
CN1/C(=C\C(=O)COC(=O)c2ccc(O)c(O)c2)C(C)(C)c2ccccc21 | – | · | – | 10µM | – | –
COc1cc(/C=C/C2=NC(=O)C(C)(C)O2)ccc1O | – | – | – | · | – | –
CSc1ccccc1C(=O)Nc1c(C)cc(C)cc1C | · | · | · | – | · | ·
COc1cc(S(=O)(=O)N2CCN(Cc3ccccc3)CC2)ccc1Br | – | ? | – | – | – | –
O=C(Nc1ccccc1)Nc1ccccc1 | – | – | – | – | – | –
COc1cccc(CC(=O)N2CCC3(CC2)NC(=O)N(c2ccccc2)N3)c1 | · | · | · | 3.16µM | · | ·

Screening data deposited in PubChem BioAssay by National Center for Advancing Translational Sciences (NCATS).
